The inhibition is the drop in the measured response relative to a control, in per cent.

Among all 200,000 compounds or so, about 18,000 (9%) were called active. Cut-off read from the data, not from the text of the source: active = inhibition above about 50%; inactive = the rest. This excerpt belongs to a sample that is enriched for actives.

This assay can be described thus: antileishmanial activity against promastigotes – primary screen (AID 1063).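 Note: promastigotes grown with compound for 44 hours at 28 °C.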 The following applies: Leishmania major promastigotes, resazurin fluorescence viability; at 10 µM; hits give high values. For orientation: Resazurin is reduced to fluorescent resorufin, in cell work by metabolically active cells.
`COc1cccc(CC2(CO)CCCN(Cc3nc(-c4cccs4)oc3C)C2)c1` (centres undefined): the inhibition was 2.57% (inactive).
The figure for `CN(CC(=O)NC1CCCC1)S(=O)(=O)c1cnc[nH]1` is -0.93% (inactive).
The figure for `Cc1nn(C)c(Oc2ccccc2)c1[N+](=O)[O-]` is 6.23% (inactive); for `CC(=O)NC1C(OCc2ccccc2)OC(COC(C)=O)C(OC(C)=O)C1OC(C)=O` (centres undefined) it is 55.7% (active); for `COc1ccc(CCC(=O)OCC(=O)Nc2ccc(C)c(S(=O)(=O)N(C)C)c2)cc1` it is -10.7% (inactive).
For the compound `Cc1cc(C)cc(OCC(=O)Nc2ccc(S(=O)(=O)Nc3ccccn3)cc2)c1`, the inhibition is 7.3% (inactive).
`CN(C)CCCNC(=O)/C=C/c1ccc(OCc2c(F)cccc2Cl)cc1`: the inhibition was 89.1% (active).
Take `CSc1nc2nc(-c3cccc(C(F)(F)F)c3)ccn2n1`: the inhibition was -7.55% (inactive).
With `O=C(/C=C/c1ccco1)Nc1ccc(Oc2ccccc2)cc1`, the inhibition is 99.6% (active).
Next, `COC(=O)CCNC(=O)c1ccc2[nH]c(C)c(C)c2c1`: -6.37% (inactive).
In the case of `Cc1ccnc(NC(=O)c2ccc(Cl)c([N+](=O)[O-])c2)c1`, the inhibition was 28.8% (inactive).
The figure for `O=C(Nc1cccc(NC(=O)c2ccco2)c1)c1cnccn1` is 20.6% (inactive).
As to `CC1=C(C(=O)N(C)C)C(c2ccccc2OC(F)F)NC(=O)N1` (centres undefined), the inhibition was -4.21% (inactive).
Turning to `CCNC(=O)NNC(=O)C1CC(c2cccs2)=NO1` (centres undefined), the inhibition is -8.39% (inactive).
The figure for `O=C(O)c1ccc2c3c(cccc13)C(=O)N(OS(=O)(=O)c1ccccc1)C2=O` is -8.08% (inactive); for `O=c1cc(CN2CCN(S(=O)(=O)/C=C/c3ccccc3)CC2)c2ccc(O)cc2o1` it is 67.8% (active); for `Cc1ccc(C)c(NC(=O)CSc2nnc(Cc3cccn3C)n2-c2ccc(F)cc2)c1` it is -0.8% (inactive).
Take `Cc1ccccc1NCC(=O)N/N=C\c1ccc([N+](=O)[O-])s1`: the inhibition was 101% (active).
Next, `CCC(=O)Nc1sc(C(=O)Nc2ccccc2)c(C)c1C(=O)OC`: 0.3% (inactive).
Turning to `COCCOC(=O)C1=C(C)N=c2s/c(=C\c3cccs3)c(=O)n2C1c1cccs1` (centres undefined), the inhibition was 7.92% (inactive).
Next, `NC(=O)c1ccc(NC(=O)COC(=O)c2c3c(nc4ccccc24)/C(=C\c2ccc4c(c2)OCO4)CCC3)cc1`: 18.2% (inactive); `CC1CCCN(C(C(=O)Nc2ccc(C(C)C)cc2)c2ccc3c(c2)OCO3)C1` (centres undefined): 26.3% (inactive); `CCN(CC)CCNC(=O)c1sc2ncn(CC(=O)Nc3ccc(C)c(Cl)c3)c(=O)c2c1C`: 87.1% (active).
Next, `O=C(O)[C@@H]1CCCN1c1ncnc2sc3c(c12)CCC3`: -0.86% (inactive); `CCN1CCN(C(=O)c2ccc(CN(c3ccc(C)c(C)c3)S(C)(=O)=O)cc2)CC1`: 3.09% (inactive); `CC(=O)Nc1cccc(-c2nc3ccccc3s2)c1C`: 17.8% (inactive).
Regarding `COc1ccc(CN(C(=O)c2cccs2)c2nccs2)cc1OC`, the inhibition was 0.69% (inactive).
With `CN(Cc1cccc2ncccc12)C(=O)CC1C(=O)NCCN1Cc1ccc(F)cc1` (centres undefined), the inhibition is -8.65% (inactive).
Next, `COc1cccc(NC(=O)CC(c2ccc(OC(C)C)cc2)c2ccccc2OC)c1` (centres undefined): -2.29% (inactive); `Cc1nc2nc(CSc3nc4ccccc4s3)cc(=O)n2[nH]1`: 1.29% (inactive); `CC(C)(C)NC(=O)CN(C(=O)c1ccc(Cl)nc1)c1cccc2ccccc12`: 31.5% (inactive).
As to `N#Cc1c(N)nc2c(c1N)CC(C(F)(F)F)O2` (centres undefined), the inhibition was 1.43% (inactive).
Next, `COC(=O)C(C)N=Cc1ccccc1` (centres undefined): -2.89% (inactive).
Next, `COc1cccc(NC(=O)c2nn(C34CC5CC(CC(C5)C3)C4)cc2[N+](=O)[O-])c1`: 66.2% (active).
Next, `CCN(c1ccccc1)S(=O)(=O)c1ccc(NC(=O)C(C)(C)C)cc1`: 0.65% (inactive).
With `CC1CCCCN1S(=O)(=O)c1ccc(S(=O)(=O)N(CC(=O)Nc2ccccc2)Cc2cccs2)cc1` (centres undefined), the inhibition was -0.93% (inactive).
Next, `O=C(NCc1cccs1)c1cc(-c2ccccn2)nc2ccc(Br)cc12`: -5.05% (inactive); `CCOC(=O)c1ccc(NC(=O)c2cc(=O)[nH]c3ccccc23)cc1`: -7.03% (inactive).
For the compound `Cc1ccc(CN2CCN(Cc3cn(C)nc3-c3ccccc3)CC2CCO)o1` (centres undefined), the inhibition is -3.67% (inactive).
Next, `Cc1ccccc1CC1(CO)CCCN(Cc2ccc3c(c2)OCCO3)C1` (centres undefined): 70.2% (active).
`COc1ccc(C(C(O)C(=O)c2c[nH]c3ccccc23)N2CCN(c3ccccc3)CC2)cc1` (centres undefined): the inhibition was 60.7% (active).
The figure for `C/C(CC(=O)Nc1cccc(C(F)(F)F)c1)=N\NC(=O)C(=O)NCC(C)C` is -8.72% (inactive); for `O=C(O)CSc1nccc2ccccc12` it is -6.68% (inactive).
The figure for `Cc1cc(SCC(=O)c2ccccc2)nc(SCC(=O)c2ccccc2)n1` is -2.75% (inactive); for `CCCCC(CCC(=O)Nc1ccc(C(=O)OCC)cc1)C(=O)O` (centres undefined) it is -9.84% (inactive); for `C=CCOCCN(C)C1=NS(=O)(=O)c2ccccc21` it is -5.84% (inactive).
As to `CC(=O)NC1=NN(C(C)=O)C(C)(CCS(=O)(=O)c2ccc(Cl)c(Cl)c2)S1` (centres undefined), the inhibition is -0.49% (inactive).
`CCn1c(CSc2nc(C)cc(C)n2)nnc1SCC(N)=O`: the inhibition is -0.87% (inactive).
The figure for `N#Cc1c(C(F)(F)F)cc(-c2ccc(Cl)cc2)nc1SCC(=O)O` is -6.26% (inactive); for `CCNC(=O)COC(=O)CCNC(=O)c1cccc(C)c1` it is -5.94% (inactive).
The figure for `COc1ccc(N2CCN(C(c3cc4ccc(C)cc4[nH]c3=O)c3nnnn3C3CCCC3)CC2)cc1` (centres undefined) is 75.4% (active); for `COc1ccccc1CNC(=O)CNC(=O)c1cn(-c2ccccc2OC)c(=O)c2ccccc12` it is -2.45% (inactive); for `CSc1ccc(S(=O)(=O)NC2CCCCC2)cc1` it is -2.31% (inactive).
For the compound `COc1ccccc1-c1nnc(SCC(=O)Nc2ccccc2)o1`, the inhibition is 2.06% (inactive).
The figure for `O=C(CSc1nncs1)NC1CCCc2ccccc21` (centres undefined) is -8.28% (inactive); for `O=C(COC(=O)CNC(=O)c1ccco1)Nc1ccc(F)cc1` it is -2.3% (inactive); for `c1ccc(-c2nnc(N3CCOCC3)c3ccccc23)cc1` it is 14% (inactive).
Next, `COc1ccccc1NC(=S)NC(=O)C(C)C`: -0.07% (inactive); `Cc1ccc(C(=O)/C=C/c2c(C)nn(-c3ccccc3)c2Cl)cc1`: 73.7% (active); `Cc1ccc(NC(=O)C(=O)NCc2ccco2)c(C)c1`: -8.28% (inactive).
Next, `COC(=O)C(=Nc1ccccc1)/C(C(=O)C(=O)N(C)c1ccccc1)=C(\O)c1ccc(Cl)cc1`: -4.81% (inactive); `COc1cc(/C=N/O)ccc1OCc1ccc([N+](=O)[O-])cc1`: 51.5% (active); `O=C(O)CCN(Cc1ccccc1)S(=O)(=O)c1c(Cl)cccc1Cl`: -2.19% (inactive).
Regarding `c1ccc(CCn2nnnc2CN2CCN(C3CCCC3)CC2)cc1`, the inhibition is 85.5% (active).
The figure for `CCC(=O)Nc1ccc(Nc2nc(Cl)nc(Nc3ccc(NC(=O)CC)cc3)n2)cc1` is -6.56% (inactive).
The figure for `CC(Nc1nc(N2CCN(CCO)CC2)nc2ccccc12)c1ccccc1` (centres undefined) is 16.7% (inactive).
For `CCOc1ccc(CN(Cc2ccco2)C(c2cccs2)c2nnnn2C(C)(C)C)cc1` (centres undefined), the inhibition was 73% (active).
Next, `CCNC(=S)NNC(=O)C1CCN(Cc2ccccc2)CC1`: -3.47% (inactive).
With `O=C1CC(N2CCN(c3ccc(F)cc3)CC2)C(=O)N1c1ccccc1` (centres undefined), the inhibition is -0.81% (inactive).
Regarding `COc1ccc(-n2c(C)cc(C(=O)CSc3nnc(-c4cccs4)o3)c2C)cc1`, the inhibition is -4.2% (inactive).
Next, `Cc1cc(/C=C2\SC(=Nc3ccc(N4CCOCC4)cc3)N(C)C2=O)c(C)n1-c1cccnc1`: 0.4% (inactive).
The figure for `O=C(NCCCN1CCN(Cc2ccccc2)CC1)C1CCN(S(=O)(=O)N2CCCC2)CC1` is -6.76% (inactive); for `COc1cccc(OCCCN2CCCCCC2)c1` it is 91.6% (active); for `COc1ccc(/C=N/n2c(C)cc(C)cc2=O)cc1` it is -6.47% (inactive).
Next, `Cc1cc(C(=O)CC#N)c(C)n1-c1c(C)n(C)n(-c2ccccc2)c1=O`: -0.96% (inactive).
For `C/C(=N\NC(=O)Cc1ccc(Cl)cc1)c1ccccn1`, the inhibition is 100% (active).
Take `Cc1ccc(NC(=O)CSc2nnc(COc3ccccc3C)o2)cc1`: the inhibition was -2.82% (inactive).
Next, `CC1=NCCN1S(=O)(=O)c1cccc([N+](=O)[O-])c1`: 0.00784% (inactive).
Next, `CC1=CC=CN2C1=NC(=O)CC2(C)C(=O)N(CC(=O)NC1CCCC1)c1ccccc1C` (centres undefined): 2.29% (inactive).
The figure for `CCC(CC)C(=O)N1CC(=O)Nc2ccc(Br)cc2C1c1ccccc1` (centres undefined) is 14.8% (inactive).
With `CC(=O)Nc1ccc(CN2CCN(Cc3ccc(F)c(F)c3)C(CCO)C2)cc1` (centres undefined), the inhibition is 6.71% (inactive).
Next, `CCc1nnc(NC(=O)CCC(=O)O)s1`: -2.47% (inactive); `Cn1nnnc1SCC(=O)NNC(=O)c1ccc(Br)cc1`: -7.24% (inactive); `FC(F)(F)c1cccc(NC(=S)Nc2cccc(Cl)c2)c1`: 75.6% (active).
Consider `O=C(CC1SC(=Nc2ccccc2F)N(CCN2CCOCC2)C1=O)Nc1ccc(F)cc1F` (centres undefined), for which the inhibition is 50.8% (active).
Take `CCCCn1c(N)c(N(CC)C(=O)/C=C/c2ccco2)c(=O)[nH]c1=O`: the inhibition is -4.32% (inactive).
The figure for `C/C(N)=C(/C#N)C(=O)COC(=O)C1CCN(C(=O)c2ccc(Cl)cc2)CC1` is -2.84% (inactive); for `O=C(CSc1ccc(-c2ccco2)nn1)NCc1ccc2c(c1)OCO2` it is 14% (inactive).
Next, `CC[C@H]1CN2CCc3cc(OC)c(OC)cc3[C@@H]2C[C@@H]1C[C@H]1NCCc2cc(OC)c(OC)cc21`: 100% (active).
Next, `O=C1N=C(N2CCOCC2)S/C1=C\C=C/c1ccccc1`: 7.77% (inactive).
On to `Cc1noc(C)c1S(=O)(=O)N(CC(=O)NCc1ccc(Cl)cc1)c1ccc2c(c1)OCO2`, for which the inhibition is -4.31% (inactive).
Next, `CCN1CCN(Cc2c(O)ccc3c(=O)c(-c4ccc(OC)c(OC)c4)c(C(F)(F)F)oc23)CC1`: 99.8% (active); `COCCCNC(=S)N1CCCC(c2nc3cc(C)c(C)cc3[nH]2)C1` (centres undefined): 0.93% (inactive).
For the compound `CCCCCOC(=O)C1=C(C)Nc2nnnn2C1c1ccc(OC)c(OC)c1OC` (centres undefined), the inhibition was 92.7% (active).
Take `CCOC(=O)c1ccc(NC2Nc3cc(C)nn3S2)cc1` (centres undefined): the inhibition is 1.08% (inactive).
With `NS(=O)(=O)c1ccc(N2C(=O)C3C4CC(C(Br)C4Br)C3C2=O)cc1` (centres undefined), the inhibition is -1.02% (inactive).
In the case of `Cc1ccc2c(c1)C1CN(C)CCC1N2C(=S)Nc1ccc(Cl)cc1Cl` (centres undefined), the inhibition is 31.9% (inactive).
The figure for `O=C(NCCCN1CCOCC1)c1ccccc1NS(=O)(=O)c1ccc(F)cc1` is -1.28% (inactive).
As to `COc1ccccc1NC(=O)C1=C(C)NC(=O)NC1c1ccc(C)s1` (centres undefined), the inhibition was 5.44% (inactive).

The record behind these values is PubChem BioAssay AID1063 (University of Pittsburgh Molecular Library Screening Center, 2008).
